Assay results reported in the supplement of paper PMC8728848.
The sample as a whole holds a higher share of the strongest signals than the screen did.

What was measured:
Assay in all cases: glycan array binding signal (z-score within array); higher = stronger binding
Settings in all cases: glycan notation: IUPAC condensed, linker removed
[1] = molecular target: Fuc(a1-2)Gal(b1-3)[Fuc(a1-4)]GlcNAc(b1-2)Man(a1-3)[Fuc(a1-2)Gal(b1-3)[Fuc(a1-4)]GlcNAc(b1-2)Man(a1-6)]Man(b1-4)GlcNAc(b1-4)GlcNAc
How it was run: (§1)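 From the Consortium for Functional Glycomics database, 3228 arrays were curated, keeping only those whose protein sequence was available. Binding is given as a within-array Z-score averaged across arrays sharing a protein sequence and across linkers. Negative Z-scores can be read as non-binding.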

Fuc(a1-2)Gal(b1-4)Glc6S = molecular target: Fuc(a1-2)Gal(b1-4)Glc6S
How it was run: as §1

[2] = molecular target: Fuc(a1-2)Gal(b1-4)GlcNAc(b1-2)[Fuc(a1-2)Gal(b1-4)GlcNAc(b1-4)]Man(a1-3)[Fuc(a1-2)Gal(b1-4)GlcNAc(b1-2)Man(a1-6)]Man(b1-4)GlcNAc(b1-4)GlcNAc
How it was run: as §1

[3] = molecular target: Fuc(a1-2)Gal(b1-4)GlcNAc6S
How it was run: as §1

[4] = molecular target: Fuc(a1-2)[GalNAc(a1-3)]Gal(b1-4)GlcNAc(b1-2)Man(a1-3)[Fuc(a1-2)[GalNAc(a1-3)]Gal(b1-4)GlcNAc(b1-2)Man(a1-6)]Man(b1-4)GlcNAc(b1-4)GlcNAc
How it was run: as §1

[5] = molecular target: Fuc(a1-2)[GalNAc(a1-4)]Gal(b1-4)GlcNAc
How it was run: as §1

[6] = molecular target: Fuc(a1-3)[Gal(b1-4)]Glc6S
How it was run: as §1

[7] = molecular target: Fuc(a1-3)[Gal3S(b1-4)]GlcNAc
How it was run: as §1

[8] = molecular target: Gal(a1-3)Gal(b1-4)[Fuc(a1-3)]GlcNAc(b1-2)Man(a1-3)[Gal(a1-3)Gal(b1-4)[Fuc(a1-3)]GlcNAc(b1-2)Man(a1-6)]Man(b1-4)GlcNAc(b1-4)GlcNAc
How it was run: as §1

Gal(a1-4)GlcNAc = molecular target: Gal(a1-4)GlcNAc
How it was run: as §1

[9] = molecular target: Gal(b1-3)GalNAc(b1-3)Gal(a1-4)Gal(b1-4)Glc
How it was run: as §1

[10] = molecular target: Gal(b1-3)GalNAc(b1-4)Gal(b1-4)Glc
How it was run: as §1

[11] = molecular target: Gal(b1-3)GlcNAc(b1-3)Gal(b1-4)[Fuc(a1-3)]GlcNAc(b1-6)[Gal(b1-3)GlcNAc(b1-3)]Gal(b1-4)Glc
How it was run: as §1

[12] = molecular target: Gal(b1-4)GlcNAc(b1-3)Gal(b1-4)[Fuc(a1-3)]GlcNAc(b1-3)Gal(b1-4)[Fuc(a1-3)]GlcNAc
How it was run: as §1

[13] = molecular target: Gal(b1-4)GlcNAc(b1-6)[Gal(b1-3)]GalNAc
How it was run: as §1

Gal3S(b1-4)GlcNAc = molecular target: Gal3S(b1-4)GlcNAc
How it was run: as §1

[14] = molecular target: Gal3S(b1-4)[Fuc(a1-3)]Glc
How it was run: as §1

[15] = molecular target: Gal3S(b1-4)[Fuc(a1-3)]Glc6S
How it was run: as §1

Gal6S(b1-4)Glc = molecular target: Gal6S(b1-4)Glc
How it was run: as §1

[16] = molecular target: GalNAc(a1-3)GalNAc(b1-3)Gal(a1-4)Gal(b1-4)GlcNAc
How it was run: as §1

GalNAc3S(b1-4)GlcNAc = molecular target: GalNAc3S(b1-4)GlcNAc
How it was run: as §1

[17] = molecular target: Glc(a1-4)Glc(a1-4)Glc(a1-4)Glc
How it was run: as §1

Glc(b1-4)Glc = molecular target: Glc(b1-4)Glc
How it was run: as §1

[18] = molecular target: GlcNAc(a1-4)Gal(b1-4)GlcNAc(b1-3)Gal(b1-4)GlcNAc(b1-3)Gal(b1-4)GlcNAc
How it was run: as §1

[19] = molecular target: GlcNAc(b1-2)[GlcNAc(b1-4)]Man(a1-3)[GlcNAc(b1-4)][GlcNAc(b1-2)Man(a1-6)]Man(b1-4)GlcNAc(b1-4)GlcNAc
How it was run: as §1

[20] = molecular target: GlcNAc(b1-4)GlcNAc(b1-4)GlcNAc
How it was run: as §1

[21] = molecular target: GlcNAc(b1-4)GlcNAc(b1-4)GlcNAc(b1-4)GlcNAc(b1-4)GlcNAc
How it was run: as §1

[22] = molecular target: GlcNAc(b1-4)GlcNAc(b1-4)GlcNAc(b1-4)GlcNAc(b1-4)GlcNAc(b1-4)GlcNAc
How it was run: as §1

[23] = molecular target: GlcNAc(b1-6)Gal(b1-4)GlcNAc
How it was run: as §1

[24] = molecular target: GlcNAc6S(b1-3)Gal(b1-4)GlcNAc
How it was run: as §1

Man(a1-3)[Man(a1-6)]Man = molecular target: Man(a1-3)[Man(a1-6)]Man
How it was run: as §1

[25] = molecular target: Man(a1-3)[Man(a1-6)]Man(b1-4)GlcNAc(b1-4)GlcNAc
How it was run: as §1

[26] = molecular target: Neu5Ac(a2-3)Gal(b1-3)GalNAc(b1-4)[Neu5Ac(a2-3)]Gal(b1-4)Glc
How it was run: as §1

[27] = molecular target: Neu5Ac(a2-3)Gal(b1-3)GlcNAc
How it was run: as §1

[28] = molecular target: Neu5Ac(a2-3)Gal(b1-4)GlcNAc(b1-2)Man(a1-3)[GlcNAc(b1-2)Man(b1-4)GlcNAc(b1-2)Man(a1-6)]Man(b1-4)GlcNAc(b1-4)GlcNAc
How it was run: as §1

[29] = molecular target: Neu5Ac(a2-3)Gal(b1-4)[Fuc(a1-3)]GlcNAc
How it was run: as §1

[30] = molecular target: Neu5Ac(a2-6)Gal(b1-4)GlcNAc(b1-2)Man(a1-3)Man(b1-4)GlcNAc(b1-4)GlcNAc
How it was run: as §1

[31] = molecular target: Neu5Ac(a2-6)Gal(b1-4)GlcNAc(b1-2)Man(a1-6)[Gal(b1-4)GlcNAc(b1-2)Man(a1-3)]Man(b1-4)GlcNAc(b1-4)GlcNAc
How it was run: as §1

[32] = molecular target: Neu5Ac(a2-6)GlcNAc(b1-4)GlcNAc(b1-4)GlcNAc
How it was run: as §1

[33] = molecular target: Neu5Ac(a2-8)Neu5Ac(a2-8)Neu5Ac
How it was run: as §1

Neu5Gc(a2-3)Gal(b1-4)Glc = molecular target: Neu5Gc(a2-3)Gal(b1-4)Glc
How it was run: as §1

B1: CIH1 (Colletotrichum higginsianum) (protein)
chain: LPQATPTTPTPTSASAAATISATSSPTCSPGPVIDYTVVSGDTLTIISQRFSSGICNIADASGITNPNFLSLGQVLQVPTYVCTPDNTSCLAKEGSDTCVEGGPATHTIVAGDTFFLVAQSLGLDVNALLAANEGVDPLLLQIGDVINIPVC
glycan array binding signal (z-score) [1]: 0.015 | glycan array binding signal (z-score) (Fuc(a1-2)Gal(b1-4)Glc6S): -0.071 | glycan array binding signal (z-score) [2]: -0.061 | glycan array binding signal (z-score) [3]: 0.014 | glycan array binding signal (z-score) [4]: -0.074 | glycan array binding signal (z-score) [5]: -0.071 | glycan array binding signal (z-score) [6]: -0.072 | glycan array binding signal (z-score) [7]: -0.065 | glycan array binding signal (z-score) [8]: 0.011 | glycan array binding signal (z-score) (Gal(a1-4)GlcNAc): -0.052 | glycan array binding signal (z-score) [9]: -0.071 | glycan array binding signal (z-score) [10]: -0.063 | glycan array binding signal (z-score) [11]: -0.057 | glycan array binding signal (z-score) [12]: -0.079 | glycan array binding signal (z-score) [13]: -0.072 | glycan array binding signal (z-score) (Gal3S(b1-4)GlcNAc): -0.067 | glycan array binding signal (z-score) [14]: -0.081 | glycan array binding signal (z-score) [15]: 0.006 | glycan array binding signal (z-score) (Gal6S(b1-4)Glc): -0.079 | glycan array binding signal (z-score) [16]: -0.066 | glycan array binding signal (z-score) (GalNAc3S(b1-4)GlcNAc): -0.066 | glycan array binding signal (z-score) [17]: -0.047 | glycan array binding signal (z-score) (Glc(b1-4)Glc): -0.046 | glycan array binding signal (z-score) [18]: -0.08 | glycan array binding signal (z-score) [19]: -0.065 | glycan array binding signal (z-score) [20]: 2.91 | glycan array binding signal (z-score) [21]: 9.28 | glycan array binding signal (z-score) [22]: 20 | glycan array binding signal (z-score) [23]: -0.073 | glycan array binding signal (z-score) [24]: -0.055 | glycan array binding signal (z-score) (Man(a1-3)[Man(a1-6)]Man): -0.045 | glycan array binding signal (z-score) [25]: -0.069 | glycan array binding signal (z-score) [26]: -0.055 | glycan array binding signal (z-score) [27]: -0.05 | glycan array binding signal (z-score) [28]: -0.08 | glycan array binding signal (z-score) [29]: -0.069 | glycan array binding signal (z-score) [30]: -0.004 | glycan array binding signal (z-score) [31]: -0.069 | glycan array binding signal (z-score) [32]: -0.004 | glycan array binding signal (z-score) [33]: -0.065 | glycan array binding signal (z-score) (Neu5Gc(a2-3)Gal(b1-4)Glc): -0.081
